Bioassay records from PubChem.
Only some compounds are listed: those with a hit (about 7.8% of all), similar ones and a draw of the others.
Vaccinia Venus: vaccinia inhibition (Venus reporter); Vaccinia virus Venus reporter expression, fluorescence; Potency, µM (top dose mostly 36.5 µM), inactives show at the highest dose activity change, negative = inhibition, usual class: inhibitors; hit rate 0.46% among 330,000; calls by dose curve; tested in A549 cells; note: potency is the fitted concentration of half-maximal effect; nearly all actives have a fitted effect of over 30% in size
Marburg entry inh: Marburg virus entry inhibition. Marburg virus pseudotyped entry inhibition, cell reporter. Potency, µM (doses to about 37.8 µM), for inactives: at the top dose activity change, negative = inhibition, most hits filed as inhibitors. hit rate 1.8% among 300,000. AID 540276; calls by dose curve; tested in HEK293 cells; note: potency is the fitted concentration of half-maximal effect
HCMV inh: human cytomegalovirus inhibition | hit rate 4.5% among 410,000 | AID 1259415 | activity change, negative = inhibition, % at 57.5 µM | HFF cells, HCMV-luciferase reporter, 72 h; stronger effect = lower value; in the data active = activity change below about -60%; inconclusive = no clear call, values can overlap the other calls; inactive = above about -39%
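Screen run at 2 compound doses on HFFs infected with reporter HCMV, MOI 1 PFU/cell. Luciferase activity from cell lysates at 72 h post infection gave inhibition relative to buffer-only and Salinomycin wells.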
LASV entry inh: Lassa virus entry inhibition | Lassa virus pseudotype entry inhibition, cell reporter | Potency, µM (titrated, usually from 37.9 µM), for the others: at the highest dose activity change, negative = inhibition, hits mostly inhibitors | hit rate 1.2% among 300,000 | AID 540256; calls by dose curve; tested in HEK293 cells; note: potency is the fitted concentration of half-maximal effect; nearly all actives have a fitted effect of over 50% in size
HCV inh: HCV inhibition. Huh7.5.1 HCVcc-Cre infection, luciferase reporter, 44 h. Potency, µM (doses to about 41.8 µM), without a hit: at the highest dose activity change, negative = inhibition, hits mostly inhibitors. AID 651820. hit rate 3.4% among 340,000; active = well fitted inhibition curve with a large enough effect; inconclusive = small, poorly fitted or top-dose-only effect, or another doubt; inactive = no such curve, though single readings can be large or run the other way; note: potency is the fitted concentration of half-maximal effect
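Reporter virus HCVcc-Cre (~0.5 moi) infects cells exposed to compound; seeding density 1,000 cells/well with 4 h settling beforehand. Luminescence, 15 sec read, taken 44 h post-infection following a 15 min RT substrate incubation.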
Vaccinia mCherry: inhibitors of vaccinia virus infection (mCherry reporter signal); Vaccinia virus mCherry reporter infection, fluorescence; Potency, µM (series often up to 36.5 µM), for the others: at the highest dose activity change, negative = inhibition, actives largely listed as inhibitors; hit rate 0.63% among 310,000; calls by dose curve; tested in A549 cells; note: potency is the fitted concentration of half-maximal effect; nearly all actives have a fitted effect of over 35% in size
Starred values were filed as active, the others as inactive; [ ] = remark or other dose. % is set by controls: 0 for no effect and ±100 for the full control effect.

For CN(C)CCOc1nc(-c2ccccc2)nc2c1oc1ccccc12 the results were Vaccinia Venus 1%, Marburg entry inh inconclusive, HCMV inh -77*, LASV entry inh inconclusive and HCV inh inconclusive.
Screening Cc1oc(-c2ccccc2)nc1Cn1c(=O)cc(-c2ccccc2)c2c(C)nn(C)c21 returned Vaccinia Venus -10%, HCMV inh 3, LASV entry inh 7%[46.1 µM] and Vaccinia mCherry -11%.
Screening COc1ccc(/C(C)=N/NC(=O)CNC(=O)COc2ccccc2)c(OC)c1 returned Vaccinia Venus -21%, Marburg entry inh 21%[46.1 µM], HCMV inh -35, LASV entry inh -6%[46.1 µM], HCV inh -15% and Vaccinia mCherry -3%.
CCn1nnc2cc(C(=O)NCCc3ccccc3F)ccc21 was read as Vaccinia Venus -4%, Marburg entry inh 6.3µM*, HCMV inh 66, LASV entry inh 1.1µM*, HCV inh 19% and Vaccinia mCherry -12%.
For Cc1cc(C)c(NC(=O)c2cc(S(=O)(=O)N3CCC4(CC3)OCCO4)ccc2F)c(C)c1 the results were Vaccinia Venus -2%, HCMV inh -21, LASV entry inh 10%[46.1 µM] and Vaccinia mCherry -3%.
`Cc1cccc(/C=C/c2nc3ccccc3c(=O)[nH]2)c1` gave Vaccinia Venus -15%, Marburg entry inh inconclusive, HCMV inh 7, LASV entry inh 3.5µM*, HCV inh -8% and Vaccinia mCherry -22%.
For CC(C)(C)n1nnnc1CN(Cc1ccco1)Cc1cc2cc3c(cc2[nH]c1=O)OCO3 the results were Vaccinia Venus -25%, Marburg entry inh -3%, HCMV inh -65*, LASV entry inh -13% and HCV inh -6%.
Cc1ccccc1C(=O)N1CCN(c2ccc(NC(=O)c3cccc(OC(C)C)c3)cc2)CC1 was read as Vaccinia Venus -6%, Marburg entry inh 11%, HCMV inh -3, LASV entry inh -2%, HCV inh inconclusive and Vaccinia mCherry -17%.
For Cc1ccc(-c2[nH]c3ccccc3c2SCCNC(=O)c2ccc(S(=O)(=O)N(C)C)cc2)cc1 the results were Vaccinia Venus -26%, Marburg entry inh inconclusive, HCMV inh -32, LASV entry inh inconclusive and Vaccinia mCherry -21%.
Screening CCOc1ccc(CCNC(=O)CN2CCN(Cc3ccc(F)cc3Cl)C2=O)cc1OCC returned Vaccinia Venus -4%, Marburg entry inh -24%[46.1 µM], HCMV inh -13, LASV entry inh -2%[46.1 µM] and Vaccinia mCherry -14%.
`COc1ccc(CNC(=O)c2c(F)c(F)c(F)c(F)c2F)cc1` gave Vaccinia Venus inconclusive, Marburg entry inh -28%, HCMV inh -102*, LASV entry inh 1%, HCV inh inconclusive and Vaccinia mCherry 11µM*.
C=C1C(O)[C@@H]2O[C@]3(CC[C@H](/C=C/C(C)[C@@H]4CC(C)=CC5(O[C@H](C[C@@](C)(O)C(=O)O)CCC5O)O4)O3)CC[C@H]2O[C@@H]1C(O)CC(C)[C@H]1OC2(CCCCO2)CCC1C (stereo not given in full) was read as Vaccinia Venus 0.32µM*, HCV inh inconclusive and Vaccinia mCherry -23%.
`Cc1cc(C)n2nc(C(=O)OCC(=O)NNC(=O)c3ccccc3)nc2n1` gave HCMV inh -61* and HCV inh 0%.
Screening CCSc1nnc(C(C)NS(=O)(=O)c2cccc(Cl)c2C)n1C (stereo not given) returned Vaccinia Venus 0% and Vaccinia mCherry -1%.
For CN(C)c1cc(N/N=C/c2ccc(Cl)cc2)nc(N(C)C)n1 the results were Marburg entry inh inconclusive, HCMV inh inconclusive, LASV entry inh 12µM* and HCV inh 7.1µM*.
`OCCNCCCCOc1cccc(Br)c1` gave Vaccinia Venus -10%, Marburg entry inh inconclusive, HCMV inh -32, LASV entry inh inconclusive, HCV inh -20% and Vaccinia mCherry -12%.
`CN1C[C@H](C(=O)N[C@]2(C)O[C@@]3(O)C4CCCN4C(=O)[C@H](Cc4ccccc4)N3C2=O)C[C@@H]2c3cccc4[nH]cc(c34)C[C@H]21` (stereo not given in full) gave Marburg entry inh 1.1µM*.
`Cc1ccc(Cn2cc(S(=O)(=O)c3ccc(C)cc3)c(=O)c3cc(F)c(N4CCCC4)cc32)cc1` gave Vaccinia Venus -11%, HCMV inh 8, LASV entry inh 1%[46.1 µM] and Vaccinia mCherry -16%.
CCOc1ccc(-c2cc(C(=O)NCCc3ccc(C)cc3)c3ccccc3n2)cc1 was read as Vaccinia Venus -10%, HCMV inh 33, LASV entry inh 16%[46.1 µM] and Vaccinia mCherry -13%.
For CCN(CC)c1ccc(/C=C/c2ccc3ccc(OC)cc3[n+]2CC)cc1 the results were HCMV inh -97* and HCV inh 2.2µM*.
For Cn1cnc2c(ncn2[C@@H]2O[C@H](CO)[C@@H](O)[C@H]2O)c1=N the results were Vaccinia Venus -10% and Vaccinia mCherry -3%.
Screening COc1ccccc1C(=O)N[C@@H]1c2ccccc2C2(CCN(Cc3ccc(C)o3)CC2)[C@H]1O returned Vaccinia Venus -24% and Vaccinia mCherry -5%.
Cc1ccc(CNc2ncnc3cc(Cl)ccc23)o1 was read as Vaccinia Venus -33%, Marburg entry inh -7%, HCMV inh 12, LASV entry inh 0% and HCV inh 11µM*.
CCOC1=C2[C@@H](CN(S(=O)(=O)c3ccccc3C)[C@H]2c2ccc(Cl)cc2)[C@H]2C(=O)NC(=O)[C@H]2C1 was read as Vaccinia Venus 10%, HCMV inh -76* and Vaccinia mCherry 5%.
Cc1cc(Cl)c(OCCCCNC(C)(C)C)c(Br)c1 was read as Marburg entry inh inconclusive, LASV entry inh inconclusive and HCV inh 10µM*.
COc1ccc(CN2CC(=O)N(c3ccccc3OC)C2=S)cc1OC was read as Vaccinia Venus 2%, Marburg entry inh -10%[46.1 µM], HCMV inh 5, LASV entry inh -12%, HCV inh -3% and Vaccinia mCherry 12%.
For O=C(c1ccccc1)C(Cc1ccccc1)N1CCOCC1 (stereo not given) the results were Vaccinia Venus 3%, Marburg entry inh 5%, HCMV inh 19, LASV entry inh 16%[46.1 µM], HCV inh 18% and Vaccinia mCherry inactive.
Screening CC1(c2ccccc2)CC(C)(C)N(C(=O)c2ccccc2Cl)c2ccccc21 (stereo not given) returned Vaccinia Venus -9%, Marburg entry inh 20%[46.1 µM], HCMV inh 28, LASV entry inh -1%[46.1 µM] and Vaccinia mCherry -8%.
`Cc1ccccc1CNC(=O)c1c(C)oc2c1C1=NCCN1C=N2` gave Vaccinia Venus -2%, HCMV inh 9, LASV entry inh 12%[46.1 µM] and Vaccinia mCherry -9%.
